IL-1B inflam inh: blocks inflammasome-driven IL-1 beta release. 360,000 tested, 4.7% active. activity change, % at 57.5 µM. THP-1 LPS/ATP IL-1B secretion, AlphaLISA, 16 h; stronger effect = lower value; in the data active means activity change below about -50%; inconclusive means mostly about -30% to -49%
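THP-1 cells pretreated 1 hr with compounds (up to 57.5 uM final), then stimulated with LPS (250 ng/mL final) plus ATP (1.25 mM final); secreted IL-1B measured by AlphaLISA after 16 hr, decreased signal indicating inhibition.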
DT40 TDP1 CPT: growth inhibition of DT40 Tdp1-/-;hTDP1 cells with camptothecin (screen for TDP1 inhibitors) | chicken DT40 Tdp1-/-;hTDP1 cells + 20 nM CPT, ATP luminescence, 48 h | Potency, µM (series often up to 46.2 µM), without a hit: top-dose activity change, negative = growth inhibition, hits mostly inhibitors | 420,000 tested, 12% active | AID 686979; further: potency means the concentration at half of the fitted maximal effect; nearly all actives have a fitted effect of over 55% in size
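Cell growth measured by CellTiter-Glo luminescence after a minimum 48 h, 37 C compound exposure with 20 nM CPT in Tdp1-knockout DT40 cells stably expressing hTDP1, seeded 400/well; qHTS titration format.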
TDP1 cell noCPT: qHTS for Inhibitors of human tyrosyl-DNA phosphodiesterase 1 (TDP1): qHTS in cells in absence of CPT. DT40 Tdp1-/- hTDP1 cells, no CPT, ATP luminescence, 48 h. Potency, µM (doses to about 46.2 µM), for the others: at the top dose activity change, negative = growth inhibition, actives largely listed as inhibitors. 420,000 tested, 15% active. AID 686978, 2013; further: potency means the concentration at half of the fitted maximal effect; nearly all actives have a fitted effect of over 55% in size
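Growth of hTDP1-complemented DT40 Tdp1-knockout cells is measured by ATP luminescence after at least 48 hr compound exposure at 37 °C, with DMSO substituting for the 20 nM CPT used in the parallel screen.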
HT1080NT lethal: kills 2HG-producing HT-1080-NT fibrosarcoma cells; HT-1080-NT fibrosarcoma viability, CellTiter-Glo ATP luminescence, 48 h; Potency, µM (doses to about 46.1 µM), inactives show top-dose activity, negative = less viability, most hits filed as cytotoxic; 360,000 tested, 1.6% active;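 further: NT is the 2HG producing partner of a matched IDH1 knockdown line; potency means the concentration at half of the fitted maximal effect; 0% = DMSO-treated cells and -100% = media-only wells without cells; nearly all actives have a fitted effect of over 55% in size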
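Read-out is CellTiter-Glo luminescence after 10 minutes at room temperature, following 48 hours' compound treatment of HT-1080-NT cells (750 cells/well, RPMI, 5% FBS, 37 degrees C).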
uPA surface inh: cell surface uPA generation inhibition | cell surface uPA generation assay, qHTS | Potency, µM (doses to about 38.3 µM), without a hit: top-dose activity change, negative = inhibition, most hits filed as inhibitors | 330,000 tested, 0.31% active; active means well fitted inhibition curve with a large enough effect; inconclusive means small, poorly fitted or top-dose-only effect; inactive means no such curve, though single readings can be large or run the other way; tested in mouse RAW 264.7 cells; further: potency means the concentration at half of the fitted maximal effect; nearly all actives have a fitted effect of over 55% in size
HT1080 IDH1KD tx: toxicity to HT-1080 IDH1 knockdown cells (counter line); HT-1080 IDH1 knockdown viability, ATP luminescence, 48 h; 360,000 tested, 2% active; Potency, µM (titrated, usually from 46.1 µM), inactives show at the highest dose activity, negative = toxicity, actives largely listed as cytotoxic;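 further: potency means the concentration at half of the fitted maximal effect; 0% = DMSO wells and -100% = cell-free medium wells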
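HT-1080-IDH1KD cells (IDH1 knocked down), 750/well in RPMI with 5% FBS, treated with compound 48 h at 37 degrees C. Viability by CellTiter-Glo luminescence, normalised to DMSO and no-cell wells; concentration-response curves classed.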
* = called active by the depositor; ? = inconclusive; · = not tested or not shown; [ ] = another dose, or the depositor's remark. In the library only some 19% were active in any assay of this set; here they are far more common. Unless noted, the call rests on the fitted dose curve; in most records, active means well fitted curve in the direction sought with a large enough effect; inconclusive means small, poorly fitted or top-dose-only effect, or another doubt; inactive means no such curve, though single readings can be large; an effect the other way counts as inactive or inconclusive. Unless noted, on the % scale 0 is the no-effect control and ±100 the full control effect.

SMILES	IL-1B inflam inh	DT40 TDP1 CPT	TDP1 cell noCPT	HT1080NT lethal	uPA surface inh	HT1080 IDH1KD tx
COc1ccc(N2C3=C(C(=O)CC(C)(C)C3)C(c3ccccc3OC)C3=C2CC(C)(C)CC3=O)cc1	-86*	?	16µM*	-7%	-4%	-11%
CC[C@@H](C)CCCCC(=O)N[C@@H](CCNCS(=O)(=O)O)C(=O)N[C@H](C(=O)N[C@@H](CCNCS(=O)(=O)O)C(=O)N[C@H]1CCNC(=O)[C@H]([C@@H](C)O)NC(=O)[C@H](CCNCS(=O)(=O)O)NC(=O)[C@H](CCNCS(=O)(=O)O)NC(=O)[C@H](CC(C)C)NC(=O)[C@@H](CC(C)C)NC(=O)[C@H](CCNCS(=O)(=O)O)NC1=O)[C@@H](C)O	·	?	9.4µM*	·	·	·
COc1ccccc1C(=O)Nc1cccc(OCc2cc(=O)n3c(C)csc3n2)c1	·	16µM*	23µM*	·	·	·
CN(C)c1ccc(/C=C/c2ccnc3ccccc23)cc1C=O	·	16µM*	10µM*	·	·	·
OCCN(CCO)CC(O)COc1ccc(C23CC4CC(CC(C4)C2)C3)cc1 (centres undefined)	?	7.3µM*	7.3µM*	-7%	-11%	4%
Cc1nc(NC(=O)C(C)Oc2cccc(Cl)c2)sc1C(=O)N(C)C (centres undefined)	0	?	?	6%	-3%	7%
CC1CCCC(NCC(O)COC(c2ccc(F)cc2)c2ccc(F)cc2)C1C (centres undefined)	-115*	5.2µM*	2.6µM*	16µM*	3%	21µM*
O=C(Nc1ccc(OC(F)(F)F)cc1)C1CCN(S(=O)(=O)c2ccc3[nH]c(=O)ccc3c2)CC1	·	-8%	?	·	·	·
Cc1c(NC(=O)C(C)OC(=O)/C=C/c2ccc(OC(F)F)cc2)c(=O)n(-c2ccccc2)n1C (centres undefined)	-6	-2%	-4%	-6%	-2%	1%
CC1=CN2C(=N)/C(=C/c3ccc(Sc4ccc(C)cc4)o3)C(=O)N=C2S1	-58*	?	?	-17%	0%	-25%
COc1ccc(-c2oc3ncn4nc(-c5ccccc5Cl)nc4c3c2-c2ccc(OC)cc2)cc1	·	-2%	5%	·	·	·
Cc1cc(Br)c2c(c1)C(O)(N1CCCCC1C)C(=O)N2 (centres undefined)	-8	1%	-29%	-2%	2%	-6%
CC1(C)S[C@@H]2[C@H](NC(=O)COc3ccccc3)C(=O)N2[C@@H]1C(=O)OCc1cccc2cccnc12	·	12%	-13%	·	·	·
CC(C)CC(=O)/C(=C\c1ccc(Cl)cc1Cl)n1cncn1	-104*	2.9µM*	1.8µM*	5.8µM*	7.1µM*	2.9µM*
CC1=C(C(=O)Nc2ccccc2)C(c2cccnc2)n2nc(SCc3ccccc3Cl)nc2N1 (centres undefined)	·	-16%	-8%	·	·	·
Cc1ccc(N2CC(C(=O)N3CCN(c4ccccn4)CC3)CC2=O)cc1 (centres undefined)	-17	-4%	-20%	20%	-1%	11%
CC(C)NC(=O)c1ccc(CN2CCc3ccccc3C2)cc1	18	-20%	?	10%	11%	5%
Cc1ccc(Nc2nc(N)nc(CN3CCN(Cc4ccc5c(c4)OCO5)CC3)n2)cc1	?	18µM*	18µM*	-14%	-13%	1%[9.24 µM]
Cc1ccc(-c2c[n+](CC(=O)OCc3ccccc3)c3n2CCC3)cc1	7	-17%	-27%	23%	4%	17%
CCN(CC)c1nc(-c2cccc(OC)c2O)nc2ccccc12	-16	18µM*	23µM*	-2%	0%	?
O=C(NCCc1ccccc1)C1CCN(C(=O)c2sccc2-n2cccc2)CC1	-3	-7%	?	-1%	-13%	6%
CCC(C(=O)NC1CCC(C)CC1)n1nc(C)c2sc3ccccc3c2c1=O (centres undefined)	·	15µM*	15µM*	·	·	·
CC(C)(C)OC(=O)[C@H](Cc1ccccc1)NC(=O)c1[nH]cnc1C(=O)Nc1cccc(Cl)c1	-51*	?	?	?	-20%	?

Screening data from PubChem.
